{"source": "paper PMC12136788", "binders": {"B1": {"name": "chrX:12734859:12734860:+_ENSMUSG00000031010_ENSMUST00000089302|mus_hu|motif|central (ssRNA)", "RNA": "GGGAGUUCUACAGUCCGACGAUCAUCACUGGCAGAGCCACGGACUACUUUCUUUGUGUGAAAUCCUGUAGUAAAGAGGAACCGGGCAGCAAGUUGAAUACUGAUCAUAGUGAUUUCUUCUGCUUCAGGCAACAGGUGAUCUUGCAACAGAGGAUUGAGCAUCA"}, "B2": {"name": "chr8:21961785:21961786:+_ENSG00000158863_ENST00000289921|hu_mus|FALSE|FALSE (ssRNA)", "RNA": "GGGAGUUCUACAGUCCGACGAUCCCAUGCAAAUGCCAAAGUGCAUUGAGUAUUGCCCAGCCUCUCAAACGAGUACAAAUCUCAAGUGUAGACCCACUCCACCAAGAUCUGCUCCUGUCCCACACCAGCACCCAUGUGUACUCACAACAGAGGAUUGAGCAUCA"}, "B3": {"name": "131934741_131943559_139_3pUTR_ENSG00000108010_ENST00000331244|human|control|control (ssRNA)", "RNA": "GGGAGUUCUACAGUCCGACGAUCUUCUUUAGCUAACUCUGCCAUAACUUCGUUCAUCUGUGCACACUGUGGAGCCCAUGGUGCCCAGAAAUGGACCACAAGGAGGGACUUGGCUUUGAGGCGCAGCAGCUCCUCAAACUGCCCCAACAGAGGAUUGAGCAUCA"}, "B4": {"name": "88753824_88753944_1043_CDS_ENSMUSG00000053333_ENSMUST00000065694|mouse|control|control (ssRNA)", "RNA": "GGGAGUUCUACAGUCCGACGAUCGGCAAAAUUACAGUCCUCCUUCCAGUCUAUGAUGCGGCAGAUGAACAGCGUGUUGGCAAAGUCUUUAGGUCGGGUCAUGAAGUCCUGGGGACAGUCCUUGAGAGGUACGUAAAUUCUAGGCAACAGAGGAUUGAGCAUCA"}, "B5": {"name": "chr5:108714581:108714582:-_ENSG00000198961_ENST00000361557|hu_hu|FALSE|FALSE (ssRNA)", "RNA": "GGGAGUUCUACAGUCCGACGAUCUGAAAGACCAGUGUAUGCCUCUGCCUCUCUGUUUUCCAACUCAAAUACUGUAUUGCCUAAUGAUUCCUGGUAUCUACUACCUUCCACGACUUCUGCAGAAAGUUGAAGAUGGUCAUUAUCCAACAGAGGAUUGAGCAUCA"}, "B6": {"name": "chr15:31520727:31520728:-_ENSMUSG00000022234_ENSMUST00000022842|mus_mus|FALSE|FALSE (ssRNA)", "RNA": "GGGAGUUCUACAGUCCGACGAUCAGUUUAUUCUUCAGAUUCUCCAGGCUUACGGAUGUCAUCAAUCUUCAGAAUCAUCCUAACCAUCUGGGUGGCAAGAGAGAUCUGCUGCUUUUUGCCAAUCAAGGUUUCUAUGACAUGCUGCAACAGAGGAUUGAGCAUCA"}, "B7": {"name": "86370578_86370698_3324_CDS_ENSMUSG00000021244_ENSMUST00000021670|mouse|control|control (ssRNA)", "RNA": "GGGAGUUCUACAGUCCGACGAUCUGGCCUCACAAACACCCUGUCCCGGUUGCCUUCUCCUCUGUUCAUUUUCUCACGACUGUCUUCUCUUCUACCCAUCAUUUUAUCAUGGAAAUCUUCUUGCUUGACCAGACCUGGACCACGCAACAGAGGAUUGAGCAUCA"}, "B8": {"name": "chr7:26236612:26236613:-_ENSG00000122566_ENST00000356674|hu_mus|motif|central (ssRNA)", "RNA": "GGGAGUUCUACAGUCCGACGAUCAACAAACAGCUUCUUCACAGUCACAUGGGCUCCUGGUUUUCCAGACUCCUCUCUUGCGGCAGCACGUUUUGGCUCAACUACCCUGCCAUCAAUGGAAUGGGGCCUUGCAGCCAUGGCAGCCAACAGAGGAUUGAGCAUCA"}, "B9": {"name": "chr1:163117127:163117128:-_ENSG00000143248_ENST00000313961|hu_mus|hu_hu_hu_mus_False|1_18 (ssRNA)", "RNA": "GGGAGUUCUACAGUCCGACGAUCUGCUACAAAGGAUGUAACUCAACUCACAGGGCAACUUUUGGAAGCCUGACCAGAUGACUACUUGAUUAGCUCCUUAUAAAAUUCAGAGCGCACAAAGCGAGGCAGAGAAUCCUUUUCCAUCAACAGAGGAUUGAGCAUCA"}, "B10": {"name": "chr16:45382771:45382772:-_ENSMUSG00000022661_ENSMUST00000163230|mus_mus|mus_mus_mus_hu_True|18_88 (ssRNA)", "RNA": "GGGAGUUCUACAGUCCGACGAUCCUGGGUCAUGUUAUAAGACAAAUGGAUAGGGAGGGCAUGCUUCUCAAAAAAUGUGAGCUAUUGUCUAAGACUAACAAUAUUUAUCUAGCUAUAUAAAAAUAAGAAAUGAAUAAGUUAAGACAACAGAGGAUUGAGCAUCA"}, "B11": {"name": "chr18:56819859:56819860:+_ENSG00000166562_ENST00000588875|hu_mus|hu_hu_hu_mus_True|38_38 (ssRNA)", "RNA": "GGGAGUUCUACAGUCCGACGAUCAACCUUGAUUACUCUGUGAACUAUCGGAAUGUCUCUUCCUUCAACCUUAAAAACAACUAUUUCACCAGCUCUGAUUGGGUCUUCCCGGAAAUUCGUGAGGAACAGCAGAUCUCCUCUGUGCAACAGAGGAUUGAGCAUCA"}, "B12": {"name": "78791426_78796734_1209_CDS_ENSMUSG00000033088_ENSMUST00000109689|mouse|control|control (ssRNA)", "RNA": "GGGAGUUCUACAGUCCGACGAUCACUGCCAGAAUUCUCCUUCCUCUGGCCUGCUGUGUCUCCUCGGGCUGGGGACCUGGUGGCCUUUCGAGCACUGUCAGCUCUCAGUCCCUCCUGAGGCCUCCUUGGGAUCAUCUCUGUGAGCAACAGAGGAUUGAGCAUCA"}, "B13": {"name": "chr7:141450121:141450122:+_ENSG00000106028_ENST00000265304|hu_mus|hu_hu_hu_mus_True|28_98 (ssRNA)", "RNA": "GGGAGUUCUACAGUCCGACGAUCUCAUCCGUUCUAUUCCUUCUCUUUUGUCUGGUCACUCAGAAAUAUAAUGUUAUCAGCUAUGAUUGUUGUUGCUUGCCGCCUCACAUUAUUUUUAUCCAUGUACUCGCCAUAGUCCACUUUCAACAGAGGAUUGAGCAUCA"}, "B14": {"name": "180848183_180848303_6210_CDS_ENSMUSG00000026494_ENSMUST00000161017|mouse|control|control (ssRNA)", "RNA": "GGGAGUUCUACAGUCCGACGAUCAUUGGACCUUUUCUUUUGGUUUUUGAGGCUCCUGCAUCUCCCUCCCACGGAGCUGCUGUUCUCGCUCAUGGAGUCCUGGGCUGAGGAUGCACUGCCGGUGGCCUCGCUGUCUCUCAUCAUCAACAGAGGAUUGAGCAUCA"}}, "note": "The full ranking holds about 24,000 sequences; the median of “enrichment r” is about 0.99, and the highest 2% start at about 3.7. What follows is part of a selection rich in the highest values, with near analogues and random picks from the rest."}
{"target": "T1, UNK ZnF1-3 (human, UniProt Q9C0B0 31-174)", "T1 sequence": "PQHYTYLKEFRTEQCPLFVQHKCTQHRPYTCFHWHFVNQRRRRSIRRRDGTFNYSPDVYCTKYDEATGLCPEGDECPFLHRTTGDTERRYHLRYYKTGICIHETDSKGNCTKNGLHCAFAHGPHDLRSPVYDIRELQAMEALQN", "assay": "nsRBNS (natural sequence RNA bind-n-seq); RBNS binding buffer (assumed for nsRBNS): 25 mM Tris pH 7.5, 150 mM KCl, 3 mM MgCl2, 0.01% Triton X-100, 500 ug/ml BSA, 20 U/ml SUPERase-In, 4 C; UNK is unkempt and MSI1 is Musashi-1; names of the RNAs are library labels; protein concentration not given here; high values mean tight binding", "units": {"binding signal": "enrichment R"}}
{"binder": "B1", "binding signal": 1.47}
{"binder": "B2", "binding signal": 1.22}
{"binder": "B3", "binding signal": 0.775}
{"binder": "B4", "binding signal": 1.63}
{"binder": "B5", "binding signal": 0.745}
{"binder": "B6", "binding signal": 0.637}
{"binder": "B7", "binding signal": 0.682}
{"binder": "B8", "binding signal": 0.995}
{"binder": "B9", "binding signal": 1.28}
{"binder": "B10", "binding signal": 4.85}
{"binder": "B11", "binding signal": 0.808}
{"binder": "B12", "binding signal": 0.647}
{"binder": "B13", "binding signal": 0.444}
{"binder": "B14", "binding signal": 0.445}
